# Source: the supplement of paper PMC8728848
# The sample as a whole holds a higher share of the strongest signals than the screen did.
# B1: Clec18Av1 (Homo sapiens), A5D8T8 (protein)
# chain: MLHPETSPGRGHLLAVLLALLGTAWAEVWPPQLQEQAPMAGALNRKESFLLLSLHNRLRSWVQPPAADMRRLDWSDSLAQLAQARAALCGTPTPSLASGLWRTLQVGWNMQLLPAGLVSFVEVVSLWFAEGQRYSHAAGECARNATCTHYTQLVWATSSQLGCGRHLCSAGQAAIEAFVCAYSPRGNWEVNGKTIVPYKKGAWCSLCTASVSGCFKAWDHAGGLCEVPRNPCRMSCQNHGRLNISTCHCHCPPGYTGRYCQVRCSLQCVHGRFREEECSCVCDIGYGGAQCATKVHFPFHTCDLRIDGDCFMVSSEADTYYRARMKCQRKGGVLAQIKSQKVQDILAFYLGRLETTNEVIDSDFETRNFWIGLTYKTAKDSFRWATGEHQAFTSFAFGQPDNHGFGNCVELQASAAFNWNDQRCKTRNRYICQFAQEHISRWGPGS
# Columns and labels:
# Assay in all cases: glycan array binding signal (z-score within array); higher = stronger binding
# Details in all cases: glycan notation: IUPAC condensed, linker removed
# [1] = molecular target: Fuc(a1-2)Gal(b1-3)GalNAc(b1-3)Gal(a1-4)Gal(b1-4)Glc
# Summary of the method: (§1)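 The binding signal is a Z-score computed within each array and averaged over linkers. Arrays of the same protein sequence at different concentrations or buffers were also averaged together. Data originate from 3228 arrays in the Consortium for Functional Glycomics database, kept only where the protein sequence was available.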
# [2] = molecular target: Fuc(a1-2)Gal(b1-3)GlcNAc(b1-3)[Fuc(a1-2)Gal(b1-3)GlcNAc(b1-6)]GalNAc
# Summary of the method: as §1
# [3] = molecular target: Fuc(a1-2)Gal(b1-4)[Fuc(a1-3)]GlcNAc
# Summary of the method: as §1
# [4] = molecular target: Fuc(a1-2)[Gal(a1-3)]Gal(b1-4)GlcNAc(b1-2)Man(a1-3)[Fuc(a1-2)[Gal(a1-3)]Gal(b1-4)GlcNAc(b1-2)Man(a1-6)]Man(b1-4)GlcNAc(b1-4)GlcNAc
# Summary of the method: as §1
# [5] = molecular target: Fuc(a1-2)[Gal(a1-3)]Gal(b1-4)[Fuc(a1-3)]GlcNAc(b1-3)GalNAc
# Summary of the method: as §1
# [6] = molecular target: Fuc(a1-2)[GalNAc(a1-3)]Gal(b1-3)GlcNAc
# Summary of the method: as §1
# [7] = molecular target: Fuc(a1-3)[Gal(b1-4)]GlcNAc(b1-3)GalNAc
# Summary of the method: as §1
# [8] = molecular target: Fuc(a1-3)[Gal3S(b1-4)]GlcNAc
# Summary of the method: as §1
# [9] = molecular target: Gal(a1-3)Gal(b1-3)GlcNAc(b1-2)Man
# Summary of the method: as §1
# Gal(a1-6)Glc = molecular target: Gal(a1-6)Glc
# Summary of the method: as §1
# [10] = molecular target: Gal(b1-3)GlcNAc(a1-6)Gal(b1-4)GlcNAc
# Summary of the method: as §1
# [11] = molecular target: Gal(b1-4)GlcNAc(b1-2)Man(a1-3)[Gal(b1-4)GlcNAc(b1-2)Man(a1-6)][Gal(b1-4)GlcNAc(b1-4)]Man(b1-4)GlcNAc(b1-4)[Fuc(a1-6)]GlcNAc
# Summary of the method: as §1
# [12] = molecular target: Gal(b1-4)GlcNAc(b1-2)Man(a1-3)[Gal(b1-4)GlcNAc(b1-2)Man(a1-6)][GlcNAc(b1-4)]Man(b1-4)GlcNAc(b1-4)[Fuc(a1-6)]GlcNAc
# Summary of the method: as §1
# [13] = molecular target: Gal(b1-4)GlcNAc(b1-2)[Gal(b1-4)GlcNAc(b1-6)]Man(a1-6)[GlcNAc(b1-4)][Gal(b1-4)GlcNAc(b1-2)Man(a1-3)]Man(b1-4)GlcNAc(b1-4)GlcNAc
# Summary of the method: as §1
# [14] = molecular target: Gal(b1-4)GlcNAc(b1-3)Gal(b1-3)GalNAc
# Summary of the method: as §1
# [15] = molecular target: Gal(b1-4)GlcNAc(b1-3)Gal(b1-4)GlcNAc(b1-2)Man(a1-3)[Gal(b1-4)GlcNAc(b1-3)Gal(b1-4)GlcNAc(b1-2)Man(a1-6)]Man(b1-4)GlcNAc(b1-4)[Fuc(a1-6)]GlcNAc
# Summary of the method: as §1
# Gal3S(b1-3)GalNAc = molecular target: Gal3S(b1-3)GalNAc
# Summary of the method: as §1
# [16] = molecular target: GlcA3S(b1-3)Gal(b1-4)GlcNAc(b1-2)Man
# Summary of the method: as §1
# [17] = molecular target: GlcNAc(a1-4)Gal(b1-4)GlcNAc(b1-3)Gal(b1-4)Glc
# Summary of the method: as §1
# [18] = molecular target: GlcNAc(a1-4)Gal(b1-4)GlcNAc(b1-3)Gal(b1-4)[Fuc(a1-3)]GlcNAc(b1-3)Gal(b1-4)[Fuc(a1-3)]GlcNAc
# Summary of the method: as §1
# [19] = molecular target: GlcNAc(b1-2)Man(a1-3)[GlcNAc(b1-2)Man(a1-6)]Man(b1-4)GlcNAc(b1-4)[Fuc(a1-6)]GlcNAc
# Summary of the method: as §1
# [20] = molecular target: GlcNAc(b1-2)[GlcNAc(b1-4)]Man(a1-3)[GlcNAc(b1-4)][GlcNAc(b1-2)[GlcNAc(b1-6)]Man(a1-6)]Man(b1-4)GlcNAc(b1-4)[Fuc(a1-6)]GlcNAc
# Summary of the method: as §1
# [21] = molecular target: GlcNAc(b1-2)[GlcNAc(b1-6)]Man(a1-6)[GlcNAc(b1-2)Man(a1-3)]Man(b1-4)GlcNAc(b1-4)GlcNAc
# Summary of the method: as §1
# [22] = molecular target: GlcNAc(b1-3)Gal(b1-4)GlcNAc(b1-2)Man(a1-3)[GlcNAc(b1-3)Gal(b1-4)GlcNAc(b1-2)Man(a1-6)]Man(b1-4)GlcNAc(b1-4)GlcNAc
# Summary of the method: as §1
# [23] = molecular target: GlcNAc(b1-3)Gal(b1-4)GlcNAc(b1-3)Gal(b1-4)GlcNAc
# Summary of the method: as §1
# [24] = molecular target: GlcNAc(b1-3)Gal(b1-4)GlcNAc(b1-3)Gal(b1-4)GlcNAc(b1-2)Man(a1-3)[GlcNAc(b1-3)Gal(b1-4)GlcNAc(b1-3)Gal(b1-4)GlcNAc(b1-2)Man(a1-6)]Man(b1-4)GlcNAc(b1-4)[Fuc(a1-6)]GlcNAc
# Summary of the method: as §1
# [25] = molecular target: GlcNAc(b1-3)[GlcNAc(b1-6)]GalNAc
# Summary of the method: as §1
# [26] = molecular target: Kdn(a2-3)Gal(b1-4)[Fuc(a1-3)]GlcNAc
# Summary of the method: as §1
# Man(b1-4)GlcNAc = molecular target: Man(b1-4)GlcNAc
# Summary of the method: as §1
# [27] = molecular target: Neu5Ac(a2-3)Gal(b1-3)GlcNAc6S
# Summary of the method: as §1
binder,measurement,setting,value
B1,glycan array binding signal (z-score),[1],-0.849
same,glycan array binding signal (z-score),[2],4.48
same,glycan array binding signal (z-score),[3],-0.818
same,glycan array binding signal (z-score),[4],3.05
same,glycan array binding signal (z-score),[5],-0.446
same,glycan array binding signal (z-score),[6],-0.502
same,glycan array binding signal (z-score),[7],1.02
same,glycan array binding signal (z-score),[8],-0.843
same,glycan array binding signal (z-score),[9],3.22
same,glycan array binding signal (z-score),Gal(a1-6)Glc,-0.747
same,glycan array binding signal (z-score),[10],4.04
same,glycan array binding signal (z-score),[11],2.24
same,glycan array binding signal (z-score),[12],0.712
same,glycan array binding signal (z-score),[13],3.23
same,glycan array binding signal (z-score),[14],3.37
same,glycan array binding signal (z-score),[15],2.85
same,glycan array binding signal (z-score),Gal3S(b1-3)GalNAc,-0.82
same,glycan array binding signal (z-score),[16],-0.197
same,glycan array binding signal (z-score),[17],-0.356
same,glycan array binding signal (z-score),[18],4.79
same,glycan array binding signal (z-score),[19],3.54
same,glycan array binding signal (z-score),[20],-0.868
same,glycan array binding signal (z-score),[21],-0.432
same,glycan array binding signal (z-score),[22],1.53
same,glycan array binding signal (z-score),[23],-0.861
same,glycan array binding signal (z-score),[24],-0.74
same,glycan array binding signal (z-score),[25],-0.808
same,glycan array binding signal (z-score),[26],0.16
same,glycan array binding signal (z-score),Man(b1-4)GlcNAc,-0.825
same,glycan array binding signal (z-score),[27],-0.859
